Molecules are shown by their SMILES. A number with no mark means an inactive call. Where a call stands in place of a potency, no number is given. The source made the active and inactive calls. Unless noted, calls follow the shape of the dose curve; as a rule, active = well fitted activation curve with a large enough effect in the repeat runs; inconclusive = weak or mixed curves; inactive = flat fitted curve, though single readings scatter. Numbered stars: 1 amine (or outer) side, 2 acyl side, 3 side chain; on linkers, the order of the positions; unused ones are H or OH. Bridge positions count the residues as written; N and C are the ends. Square brackets hold non-standard residues; d marks the D form. Peptide text beside a SMILES is read from it. I, II: the chains in the order shown. Actinocin(9to1) = Cc1c2oc3c(C)ccc(C(=O)[*:1])c3nc-2c(C(=O)[*:2])c(N)c1=O; NMeV = CN[C@H](C(=O)O)C(C)C; Sar = CNCC(=O)O

Sequence of KiSS-1 receptor (Homo sapiens) (Q969F8 whole entry, looked up): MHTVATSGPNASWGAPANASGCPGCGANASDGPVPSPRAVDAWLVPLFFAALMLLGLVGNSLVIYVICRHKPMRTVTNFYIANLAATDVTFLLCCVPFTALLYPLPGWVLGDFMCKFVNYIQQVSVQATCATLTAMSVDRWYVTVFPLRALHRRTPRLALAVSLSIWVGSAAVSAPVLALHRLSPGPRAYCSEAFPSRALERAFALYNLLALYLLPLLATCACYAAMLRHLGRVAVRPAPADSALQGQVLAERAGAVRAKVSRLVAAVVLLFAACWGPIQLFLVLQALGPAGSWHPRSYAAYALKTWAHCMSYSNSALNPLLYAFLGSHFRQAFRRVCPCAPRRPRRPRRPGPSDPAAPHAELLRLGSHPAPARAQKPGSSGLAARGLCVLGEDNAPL
Sequence of Gonadotropin-releasing hormone receptor (Homo sapiens) (P30968 whole entry, looked up): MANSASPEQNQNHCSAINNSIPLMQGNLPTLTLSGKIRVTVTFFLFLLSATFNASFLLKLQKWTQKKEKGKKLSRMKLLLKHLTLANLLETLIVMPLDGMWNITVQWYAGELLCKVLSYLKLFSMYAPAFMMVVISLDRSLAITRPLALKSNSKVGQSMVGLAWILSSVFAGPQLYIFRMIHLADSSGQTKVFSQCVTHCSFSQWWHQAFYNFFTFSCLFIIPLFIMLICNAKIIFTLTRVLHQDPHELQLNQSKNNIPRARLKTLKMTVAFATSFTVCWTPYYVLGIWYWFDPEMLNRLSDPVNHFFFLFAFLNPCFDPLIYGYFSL

The target of the first test is Gonadotropin-releasing hormone receptor (Homo sapiens) (UniProt P30968). In words: Human gonadotropin-releasing hormone receptor (GnRHR) small molecule agonists, calcium flux assay in GnRHR-HEK293 cells (AID 1920063; calls by dose curve; also: nearly all actives have a fitted effect of over 35% in size; also: potency is read from the fitted curve at half-maximal effect). The following applies: calcium flux fluorescence, agonist mode; series mostly up to 57.6 µM. The essentials:
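We seeded human GnRHR-expressing HEK293 cells for 18 hours, loaded them with calcium dye for an hour at 37 C, added test compounds, and recorded fluorescence intensity kinetically for three minutes.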
Turning to `COC(=O)c1c(Cl)c(Cl)c(C(=O)OC)c(Cl)c1Cl`, the Potency entry is “inactive”.
Consider `c1ccc2cc3c4ccccc4c4ccccc4c3cc2c1`, for which the Potency entry was “inactive”.
Same read-out and setting: in the case of `Cn1cc(S(C)=O)c(=O)c2ccc(F)cc21` (stereo not drawn) it was “inactive”; in that of `O=Cc1ccc(C(=O)O)cc1`, “inactive”.
Consider `CC(C)=CCC[C@H](C)CC=O`, for which the Potency entry is “inactive”.
On the same count and under the same terms, under `CCC(=O)OCc1ccccc1` stands “inactive”; under `CCCCCC(=O)O[C@]1(C(C)=O)CC[C@H]2[C@@H]3CCC4=CC(=O)CC[C@]4(C)[C@H]3CC[C@@]21C`, “inactive”.
Still for that read-out and setting: in the case of `BrC1CCC(Br)C(Br)CCC(Br)C(Br)CCC1Br` (stereo not drawn) it was “inactive”; in that of `O=[N+]([O-])c1ccc2c(c1)Cc1ccccc1-2`, “inactive”; in that of `CCC1COC(=O)O1` (stereo not drawn), “inactive”.
Turning to `C=C(C)C(=O)OCCCCCCOC(=O)C(=C)C`, the Potency entry is “inactive”.
On to `Cc1c2oc3c(C)ccc(C(=O)N[C@@H]4C(=O)N[C@H](C(C)C)C(=O)N5CCC[C@H]5C(=O)N(C)CC(=O)N(C)[C@@H](C(C)C)C(=O)O[C@@H]4C)c3nc-2c(C(=O)N[C@@H]2C(=O)N[C@H](C(C)C)C(=O)N3CCC[C@H]3C(=O)N(C)CC(=O)N(C)[C@@H](C(C)C)C(=O)O[C@@H]2C)c(N)c1=O` (I: T[dV]P[Sar][NMeV] / II: T[dV]P[Sar][NMeV]; ester I:1-I:C, II:1-II:C; linker I:N-II:N via Actinocin(9to1)), for which the Potency entry is “inactive”.
In the case of `O=[N+]([O-])c1ccccc1Nc1ccccc1`, the Potency result is “inactive”.
For `CCN1CCCC(OC(=O)C(c2ccccc2)c2ccccc2)C1` (stereo not drawn), the Potency result was “inactive”.
As for `O=C1CCCCCCCCCCCCCCCO1`, the Potency result is “inactive”.
For the compound `O=C(O[C@@H](C(=O)O)[C@@H](OC(=O)c1ccccc1)C(=O)O)c1ccccc1`, the Potency result is “inactive”.
Turning to `CN(C)CCCNCCCN(C)C`, the Potency result was “inactive”.
Same read-out and setting: in the case of `CCC(=O)OC(C)c1ccccc1` (stereo not drawn) it was “inactive”; in that of `CC(C)CC(C)(N)C#N` (stereo not drawn), “inactive”.
The same measure, in the same setting: in the case of `Cc1cc(C)cc(O)c1` it was “inactive”; in that of `C=C(C)[C@@H]1CCC2=CC(=O)C[C@@H](C)[C@]2(C)C1`, “inactive”.
Same read-out and setting: in the case of `O=c1[nH]c(=O)c2ccccc2o1` it was “inactive”.
Regarding `COCCOCCOCCOCCO`, the Potency entry was “inactive”.
The same measure, in the same setting: under `CCCCCCCCCCCCCCC(=O)NC(CO)CCCCCCCCCCCCCC` (stereo not drawn) stands “inactive”.
`C[C@@H]1CCC[C@H](C)N1CCCC(O)(c1ccccc1)c1ccccn1` (stereo partly drawn): the Potency entry was “inactive”.
The same measure, in the same setting: under `CCCCCCCCCC(C)=O` stands “inactive”.
`CN(C)c1ccc(C(=N)c2ccc(N(C)C)cc2)cc1`: the Potency is 29.7 µM (active).
For the compound `CCCCCCCCCC/C=C/C#N`, the Potency result was “inactive”.
`CNC(=O)Nc1ccc(Cl)c(Cl)c1`: the Potency result is “inactive”.
As to `[Cl][Eu]([Cl])[Cl]`, the Potency result is “inactive”.
On the same count and under the same terms, in the case of `c1cnc2cc3c(cc2n1)C1CNCC3C1` it was “inactive”.
Regarding `Nc1c(NC/C=C\COc2cc(CN3CCCCC3)ccn2)c(=O)c1=O`, the activity change was -0.254% [at 11.8 µM, stronger effect = higher value].
Take `FC(F)(F)C(Cl)(Cl)Cl`: the Potency result was “inactive”.
As to `CCc1ccc(C=O)cc1`, the Potency result was “inactive”.
`COC(=O)Cc1cccc2ccccc12`: the Potency result is “inactive”.
On to `CCCc1c2oc(C(=O)O)cc(=O)c2cc2c(=O)cc(C(=O)O)n(CC)c12`, for which the Potency result was “inactive”.
For `CO[C@H]1C=CO[C@@]2(C)Oc3c(C)c(O)c4c(O)c(c(/C=N/N5CCN(C)CC5)c(O)c4c3C2=O)NC(=O)/C(C)=C\C=C[C@H](C)[C@H](O)[C@@H](C)[C@@H](O)[C@@H](C)[C@H](OC(C)=O)[C@@H]1C`, the Potency result is “inactive”.
Still for that read-out and setting: in the case of `O=C(O)Cc1ccc(CCNS(=O)(=O)c2ccc(Cl)cc2)cc1` it was “inactive”; in that of `Cc1cc(C)c(C(=O)O)c(C)c1`, “inactive”.

The target of another test is KiSS-1 receptor (Homo sapiens) (UniProt Q969F8). The test can be described thus: Human kisspeptin (KISS1R) small molecule agonists, calcium flux assay in KISS1R-HEK293 cells (AID 1920064). Particulars: KISS1R-HEK293, calcium flux fluorescence, agonist; series mostly up to 76.8 µM. The essentials:
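Kinetic calcium assay, 1 s sampling over 3 min at Ex/Em 480/540, in HEK293 cells engineered with human KISS1R; compounds delivered in DMSO after 1 h dye loading.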
For orientation: A change in cytosolic calcium serves as a functional read-out for many receptors and channels.
As to `COC(=O)c1c(Cl)c(Cl)c(C(=O)OC)c(Cl)c1Cl`, the Potency result was “inactive”.
Turning to `c1ccc2cc3c4ccccc4c4ccccc4c3cc2c1`, the Potency entry is “inactive”.
On to `Cn1cc(S(C)=O)c(=O)c2ccc(F)cc21` (stereo not drawn), for which the Potency entry was “inactive”.
On the same count and under the same terms, under `O=Cc1ccc(C(=O)O)cc1` stands “inactive”; under `CC(C)=CCC[C@H](C)CC=O`, “inactive”; under `CCC(=O)OCc1ccccc1`, “inactive”.
Take `CCCCCC(=O)O[C@]1(C(C)=O)CC[C@H]2[C@@H]3CCC4=CC(=O)CC[C@]4(C)[C@H]3CC[C@@]21C`: the Potency result is “inactive”.
As for `BrC1CCC(Br)C(Br)CCC(Br)C(Br)CCC1Br` (stereo not drawn), the Potency result is “inactive”.
Same read-out and setting: under `O=[N+]([O-])c1ccc2c(c1)Cc1ccccc1-2` stands “inactive”.
On the same count and under the same terms, under `CCC1COC(=O)O1` (stereo not drawn) stands “inactive”; under `C=C(C)C(=O)OCCCCCCOC(=O)C(=C)C`, “inactive”.
Same read-out and setting: under `Cc1c2oc3c(C)ccc(C(=O)N[C@@H]4C(=O)N[C@H](C(C)C)C(=O)N5CCC[C@H]5C(=O)N(C)CC(=O)N(C)[C@@H](C(C)C)C(=O)O[C@@H]4C)c3nc-2c(C(=O)N[C@@H]2C(=O)N[C@H](C(C)C)C(=O)N3CCC[C@H]3C(=O)N(C)CC(=O)N(C)[C@@H](C(C)C)C(=O)O[C@@H]2C)c(N)c1=O` (I: T[dV]P[Sar][NMeV] / II: T[dV]P[Sar][NMeV]; ester I:1-I:C, II:1-II:C; linker I:N-II:N via Actinocin(9to1)) stands “inactive”; under `O=[N+]([O-])c1ccccc1Nc1ccccc1`, “inactive”.
Take `CCN1CCCC(OC(=O)C(c2ccccc2)c2ccccc2)C1` (stereo not drawn): the Potency result is “inactive”.
Take `O=C1CCCCCCCCCCCCCCCO1`: the Potency entry is “inactive”.
Take `O=C(O[C@@H](C(=O)O)[C@@H](OC(=O)c1ccccc1)C(=O)O)c1ccccc1`: the Potency entry was “inactive”.
For the compound `CN(C)CCCNCCCN(C)C`, the Potency result is “inactive”.
For `CCC(=O)OC(C)c1ccccc1` (stereo not drawn), the Potency result is “inactive”.
For `CC(C)CC(C)(N)C#N` (stereo not drawn), the Potency result is “inactive”.
On to `Cc1cc(C)cc(O)c1`, for which the Potency entry is “inactive”.
Same read-out and setting: under `C=C(C)[C@@H]1CCC2=CC(=O)C[C@@H](C)[C@]2(C)C1` stands “inactive”; under `O=c1[nH]c(=O)c2ccccc2o1`, “inactive”; under `COCCOCCOCCOCCO`, “inactive”.
Regarding `CCCCCCCCCCCCCCC(=O)NC(CO)CCCCCCCCCCCCCC` (stereo not drawn), the Potency result is “inactive”.
With `C[C@@H]1CCC[C@H](C)N1CCCC(O)(c1ccccc1)c1ccccn1` (stereo partly drawn), the Potency entry was “inactive”.
With `CCCCCCCCCC(C)=O`, the Potency result was “inactive”.
On the same count and under the same terms, under `CN(C)c1ccc(C(=N)c2ccc(N(C)C)cc2)cc1` stands “inactive”; under `CCCCCCCCCC/C=C/C#N`, “inactive”.
Consider `CNC(=O)Nc1ccc(Cl)c(Cl)c1`, for which the Potency result was “inactive”.
As for `[Cl][Eu]([Cl])[Cl]`, the Potency result is “inactive”.
On to `c1cnc2cc3c(cc2n1)C1CNCC3C1`, for which the Potency entry is “inactive”.
Take `Nc1c(NC/C=C\COc2cc(CN3CCCCC3)ccn2)c(=O)c1=O`: the activation was 1.38% [at 15.8 µM].
Regarding `FC(F)(F)C(Cl)(Cl)Cl`, the Potency entry is “inactive”.
On the same count and under the same terms, in the case of `CCc1ccc(C=O)cc1` it was “inactive”; in that of `COC(=O)Cc1cccc2ccccc12`, “inactive”.
Same read-out and setting: under `CCCc1c2oc(C(=O)O)cc(=O)c2cc2c(=O)cc(C(=O)O)n(CC)c12` stands “inactive”; under `CO[C@H]1C=CO[C@@]2(C)Oc3c(C)c(O)c4c(O)c(c(/C=N/N5CCN(C)CC5)c(O)c4c3C2=O)NC(=O)/C(C)=C\C=C[C@H](C)[C@H](O)[C@@H](C)[C@@H](O)[C@@H](C)[C@H](OC(C)=O)[C@@H]1C`, “inactive”.
`O=C(O)Cc1ccc(CCNS(=O)(=O)c2ccc(Cl)cc2)cc1`: the Potency entry is “inactive”.
For `Cc1cc(C)c(C(=O)O)c(C)c1`, the Potency entry is “inactive”.

These data come from PubChem BioAssay (Tox21).
